Data reported in PubChem BioAssay (NCATS).
Values joined by “and” are separate entries in the source; they are usually repeats but may differ in a detail not shown here. Equal entries are not always repeated. Records with an inconclusive call do not appear. Active and inactive are the calls of the source. Unless noted, calls come from the whole dose curve; as a rule, active = well fitted curve in the direction sought with a large enough effect; inconclusive = small, poorly fitted or top-dose-only effect, or another doubt; inactive = no such curve, though single readings can be large; an effect the other way counts as inactive or inconclusive.

Assays:
UISO = test: qHTS assay to identify novel small-molecules to repurpose for Merkel cell carcinoma treatment (AID 1296009); conditions: MCC and control cell lines, CellTiter-Glo viability, 72 h; series mostly up to 46 µM; note: nearly all actives have a fitted effect of over 60% in size; note: potency is the fitted concentration of half-maximal effect
Outline: (§1)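 Cells were incubated with compound for 72 hr at 37 degree celsius before CellTiter-Glo addition. Luminescence was normalized with no-cell wells as full cytotoxicity and DMSO as baseline.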

C33A = test: Primary qHTS to identify gynecologic anti-cancer compounds using libraries of approved drugs and bioactive compounds (AID 1345084); conditions: Gynecologic cancer cell panel viability, ATPlite luminescence, 48 h; series mostly up to 57.5 µM; note: nearly all actives have a fitted effect of over 55% in size; note: potency is the fitted concentration of half-maximal effect
Outline: (§2)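 Cells, 1,000 per well, were allowed to settle for 16 h at 37 C before compound addition. Five concentrations were tested for 48 h, and viability was read by ATPlite luminescence after 15 min at room temperature.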

CASKI = test: as above; conditions: Gynecologic cancer cell panel viability, ATPlite luminescence, 48 h; series mostly up to 57.5 µM
Outline: as §2

Es-2 = test: as above; conditions: Gynecologic cancer cell panel viability, ATPlite luminescence, 48 h; series mostly up to 57.5 µM
Outline: as §2

HeLa = test: as above; conditions: Gynecologic cancer cell panel viability, ATPlite luminescence, 48 h; series mostly up to 57.5 µM
Outline: as §2

Hek293T = test: as above; conditions: Gynecologic cancer cell panel viability, ATPlite luminescence, 48 h, control line for the selectivity index; series mostly up to 57.5 µM
Outline: as §2

JEG-3 = test: as above; conditions: Gynecologic cancer cell panel viability, ATPlite luminescence, 48 h; series mostly up to 57.5 µM
Outline: as §2

OV90 = test: as above; conditions: Gynecologic cancer cell panel viability, ATPlite luminescence, 48 h; series mostly up to 57.5 µM
Outline: as §2

PA-1 = test: as above; conditions: Gynecologic cancer cell panel viability, ATPlite luminescence, 48 h; series mostly up to 57.5 µM
Outline: as §2

SKOV3 = test: as above; conditions: Gynecologic cancer cell panel viability, ATPlite luminescence, 48 h; series mostly up to 57.5 µM
Outline: as §2

Tov-21-G = test: as above; conditions: Gynecologic cancer cell panel viability, ATPlite luminescence, 48 h; series mostly up to 57.5 µM
Outline: as §2

Tov112D = test: as above; conditions: Gynecologic cancer cell panel viability, ATPlite luminescence, 48 h; series mostly up to 57.5 µM
Outline: as §2

WaGa = test: qHTS assay to identify novel small-molecules to repurpose for Merkel cell carcinoma treatment (AID 1296009); conditions: MCC and control cell lines, CellTiter-Glo viability, 72 h; series mostly up to 46 µM; note: nearly all actives have a fitted effect of over 60% in size; note: potency is the fitted concentration of half-maximal effect
Outline: as §1

CAOV3 = test: Primary qHTS to identify gynecologic anti-cancer compounds using libraries of approved drugs and bioactive compounds (AID 1345084); conditions: Gynecologic cancer cell panel viability, ATPlite luminescence, 48 h; series mostly up to 57.5 µM; note: nearly all actives have a fitted effect of over 55% in size; note: potency is the fitted concentration of half-maximal effect
Outline: as §2

[1] = Drug repurposing screens with cells derived from glioblastoma tumor samples (AID 1345199); conditions: GBM patient neurospheres viability, ATP luminescence, 48 h; note: nearly all actives have a fitted effect of over 40% in size; note: potency is the fitted concentration of half-maximal effect; for activity, negative = cell killing: % is set by controls: 0 for no effect and ±100 for the full control effect
Outline: (§3)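 Four patient lines of CD133+ GBM neurospheres were screened at several concentrations; hits were retested in those lines plus three slower-growing GBM lines, using 48-hour treatment and ATP-based viability.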

astro = test: as above; conditions: viability, ATP luminescence, 48 h; series mostly up to 45.9 µM
Outline: as §3

[2] = molecular target: Nuclear receptor subfamily 1 group I member 2 (Rattus norvegicus) (UniProt Q9R1A7); test: qHTS assay for small molecule activators of the rat pregnane X receptor (rPXR) signaling pathway (AID 651751; call rule not given here; note: 0% is about no effect); conditions: rPXR reporter cells, luciferase (One-Glo), 24 h
Sequence of Nuclear receptor subfamily 1 group I member 2 (Rattus norvegicus) (Q9R1A7 whole entry, looked up): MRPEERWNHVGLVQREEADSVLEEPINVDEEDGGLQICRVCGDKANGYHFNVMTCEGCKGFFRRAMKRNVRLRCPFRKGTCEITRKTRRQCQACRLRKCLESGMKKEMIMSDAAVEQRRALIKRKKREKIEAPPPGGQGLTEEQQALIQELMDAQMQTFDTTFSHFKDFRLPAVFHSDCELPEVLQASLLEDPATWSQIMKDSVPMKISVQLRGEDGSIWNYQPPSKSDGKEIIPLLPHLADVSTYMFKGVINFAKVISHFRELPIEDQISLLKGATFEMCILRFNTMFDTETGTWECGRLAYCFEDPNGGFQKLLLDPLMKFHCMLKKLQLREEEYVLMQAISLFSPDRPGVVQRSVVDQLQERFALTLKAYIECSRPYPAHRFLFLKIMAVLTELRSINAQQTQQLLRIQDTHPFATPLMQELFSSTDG

[3] = qHTS assay for small molecule activators of the human pregnane X receptor (PXR) signaling pathway (AID 720659; call rule not given here; note: 0% is about no effect)
[4] = at 45.9 µM (top of the series), tumour line B
[5] = at 46.1 µM (top of the series), tumour line C
[6] = at 45.9 µM (top of the series), tumour line D

C[C@@H]1CN(Cc2ccc(F)cc2)[C@@H](C)CN1C(=O)c1cc2c(C(=O)C(=O)N(C)C)cn(C)c2cc1Cl
inactive: Potency (UISO) | Potency (C33A) | Potency (CASKI) | Potency (Es-2) | Potency (HeLa) | Potency (Hek293T) | Potency (JEG-3) | Potency (OV90) | Potency (PA-1) | Potency (SKOV3) | Potency (Tov-21-G) | Potency (Tov112D)

CC(C)(N)C(=O)N[C@H](COCc1ccccc1)C(=O)N1CCC2(CC1)CN(S(C)(=O)=O)c1ccccc12
inactive: Potency (UISO) | Potency (WaGa) | Potency (C33A) | Potency (CASKI) | Potency (HeLa) | Potency (JEG-3) | Potency (OV90) | Potency (PA-1) | Potency (Tov-21-G) | Potency (Tov112D)

c1ccc(-c2nn3c(c2-c2ccnc4cc(OCCN5CCOCC5)ccc24)CCC3)nc1
active: Potency (WaGa) 14.8 µM

C[C@H](NC(=O)Cc1cc(F)cc(F)c1)C(=O)N[C@@H]1C(=O)N(C)c2ccccc2-c2ccccc21
inactive: Potency (UISO) | Potency (C33A) | Potency (CAOV3) | Potency (CASKI) | Potency (Es-2) | Potency (HeLa) | Potency (Hek293T) | Potency (JEG-3) | Potency (OV90) | Potency (PA-1) | Potency (SKOV3) | Potency (Tov-21-G) | Potency (Tov112D)

CCOC(=O)N1CCC(=C2c3ccc(Cl)cc3CCc3cccnc32)CC1
active: Potency ([1]; tumour line A) 10 µM
inactive: Potency (UISO) | Potency (C33A) | Potency (CAOV3) | Potency (CASKI) | Potency (Hek293T) | Potency (JEG-3) | Potency (OV90) | activity, negative = cell killing [1, 4] -28.2% | activity, negative = cell killing [1, 5] -20.3%

Cc1csc(NC(=O)c2sc3nc4c(c(C(F)(F)F)c3c2N)CCC4)n1
active: Potency (CAOV3) 1.12 µM | Potency (Es-2) 2.51 µM | Potency (HeLa) 2.82 µM | Potency (Hek293T) 3.55 µM | Potency (OV90) 12.6 µM | Potency (Tov-21-G) 3.55 µM | Potency (Tov112D) 11.2 µM
inactive: Potency (UISO) | Potency (WaGa)

CN1CCN(CCCN2c3ccccc3Sc3ccc(C(F)(F)F)cc32)CC1
inactive: Potency (UISO) | Potency (WaGa) | Potency (C33A) | Potency (HeLa) | Potency (JEG-3) | Potency (Tov-21-G) | activity, negative = cell killing [1, 5] -24.2%
active: Potency (OV90) 11.2 µM | Potency (SKOV3) 14.1 µM | Potency ([1]; tumour line A) 2.51 µM | Potency ([1]; tumour line B) 15.8 µM | Potency ([1]; tumour line D) 6.31 µM | Potency (astro) 25.1 µM

CN(C)c1ccc(Nc2nc(N)n(C(=O)c3c(F)cccc3F)n2)cc1
active: Potency (HeLa) 12.6 µM
inactive: Potency (UISO) | Potency (C33A) | Potency (CASKI) | Potency (Es-2) | Potency (Hek293T) | Potency (JEG-3) | Potency (OV90) | Potency (PA-1) | Potency (SKOV3) | Potency (Tov-21-G) | Potency (Tov112D)

O=NN(CCCl)C(=O)NCCCl
inactive: Potency (UISO) | Potency (WaGa) | Potency (C33A) | Potency (CASKI) | Potency (Es-2) | Potency (HeLa) | Potency (JEG-3) | Potency (OV90) | Potency (PA-1) | Potency (SKOV3) | Potency (Tov-21-G) | Potency (Tov112D) | activity, negative = cell killing [1, 4] -7.98% | activity, negative = cell killing [1, 6] -22.2% | activity, negative = cell killing ([1]; at 46 µM (top of the series), tumour line A) -13.2% | activity, negative = cell killing [1, 5] -21% | Potency (astro) | max response [2] -1.45%

Cc1cc(-c2ccc(CC(=O)Nc3ccc(-c4cccnc4)cc3)cc2)ccn1
inactive: Potency (WaGa)

CCCS(=O)(=O)Nc1ccc(F)c(C(=O)c2c[nH]c3ncc(Cl)cc23)c1F
inactive: Potency (WaGa) | Potency (C33A) | Potency (CASKI) | Potency (HeLa) | Potency (Hek293T) | Potency (JEG-3) | Potency (OV90) | Potency (Tov112D)

CNC(=O)c1ccc(C)c(-n2c(C)cc(OCc3ccc(F)cc3F)c(Br)c2=O)c1
inactive: Potency (C33A) | Potency (CAOV3) | Potency (CASKI) | Potency (Es-2) | Potency (HeLa) | Potency (Hek293T) | Potency (JEG-3) | Potency (OV90) | Potency (PA-1) | Potency (SKOV3) | Potency (Tov-21-G) | Potency (Tov112D)

Cn1cnc([N+](=O)[O-])c1Sc1ncnc2nc[nH]c12
active: Potency (WaGa) 1.91 µM | Potency (C33A) 8.91 µM and 7.94 µM | Potency (CASKI) 1.26 µM and 3.55 µM | Potency (Es-2) 3.16 µM and 10 µM | Potency (HeLa) 1.41 µM | Potency (Hek293T) 15.8 µM and 28.2 µM | Potency (JEG-3) 3.16 µM | Potency (OV90) 3.98 µM and 7.08 µM | Potency (PA-1) 1.12 µM and 7.08 µM | Potency (Tov-21-G) 1.12 µM and 3.16 µM | Potency (Tov112D) 5.62 µM and 7.08 µM | Potency ([1]; tumour line A) 2.51 µM
inactive: Potency (SKOV3) | activity, negative = cell killing [1, 4] -21.8% | activity, negative = cell killing [1, 5] -41.7% | max response [2] -0.454% and -2.45% | outcome [3]

O=C(O)CCc1ccc(NCc2cccc(Oc3ccccc3)c2)cc1
inactive: Potency (C33A) | Potency (CASKI) | Potency (JEG-3)

Cc1ccc(-n2nc(C(C)(C)C)cc2NC(=O)Nc2ccc(OCCN3CCOCC3)c3ccccc23)cc1
inactive: Potency (WaGa) | Potency (C33A) | Potency (CASKI) | Potency (Es-2) | Potency (HeLa) | Potency (Hek293T) | Potency (JEG-3) | Potency (OV90) | Potency (PA-1) | Potency (SKOV3) | Potency (Tov-21-G) | Potency (Tov112D) | activity, negative = cell killing [1, 4] 12.9% | activity, negative = cell killing [1, 6] -19.4% | activity, negative = cell killing [1, 5] -25.6%
